# The full ranking holds about 33,000 sequences; the median of “E-score (-0.5 to 0.5)” is about -0.032, and the highest 2% start at about 0.36. The full list was thinned out, with the highest values kept by preference.
# Target: T1, Sko1 (UniProt Q02100)
# T1 sequence: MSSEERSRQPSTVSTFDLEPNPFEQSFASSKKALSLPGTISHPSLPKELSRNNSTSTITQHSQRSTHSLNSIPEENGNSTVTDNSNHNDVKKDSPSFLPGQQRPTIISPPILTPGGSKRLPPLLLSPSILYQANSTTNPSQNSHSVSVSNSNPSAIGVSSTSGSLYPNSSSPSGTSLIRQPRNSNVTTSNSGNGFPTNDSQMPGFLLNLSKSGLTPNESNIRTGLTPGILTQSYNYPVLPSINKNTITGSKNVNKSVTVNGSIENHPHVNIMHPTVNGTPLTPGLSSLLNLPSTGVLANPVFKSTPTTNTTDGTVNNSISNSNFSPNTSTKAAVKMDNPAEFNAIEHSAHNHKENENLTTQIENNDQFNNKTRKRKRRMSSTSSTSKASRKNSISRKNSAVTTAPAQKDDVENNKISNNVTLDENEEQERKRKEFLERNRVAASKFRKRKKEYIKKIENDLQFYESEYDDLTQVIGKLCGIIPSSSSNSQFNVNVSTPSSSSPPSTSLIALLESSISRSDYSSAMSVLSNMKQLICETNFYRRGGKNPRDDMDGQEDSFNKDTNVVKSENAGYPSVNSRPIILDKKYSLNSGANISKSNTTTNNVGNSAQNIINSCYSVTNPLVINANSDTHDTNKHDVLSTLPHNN
# Experiment: PBM E-score (8-mer binding enrichment) (E-score (-0.5 to 0.5)); higher = stronger / more preferred TF binding
# Conditions: protein concentration: 200 nM; construct: GST-full length
# Procedure, shortened: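 Masliner-normalised scans of fluorescent anti-GST signal were the basis for scoring. That signal came from GST-tagged yeast transcription factors applied at about 100-200 nM to double-stranded universal all-10-mer Agilent arrays on fresh or once-stripped slides. Each ungapped eight-base word, pooled with its reverse complement, received an E-score from the Universal PBM Analysis Suite.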
row,Sequence,PBM E-score
1,CCGTCTAC,0.0306
2,AGTGACGA,0.419
3,CTTGTGCA,-0.154
4,ACAACTAA,0.161
5,AGCTATAT,0.172
6,CACGATGG,-0.0649
7,ACTAAGTA,0.0919
8,GGTCACGA,-0.0631
9,CGTTCGAG,0.189
10,CTAATGAC,0.299
11,AGTGACGG,0.146
12,CGTCAATC,0.365
13,AGTCGTCC,-0.114
14,ACACCACG,0.063
15,ACGTGAAA,0.386
16,GAAACCCC,-0.221
17,ACTTTACG,0.379
18,CGTAATGC,0.454
19,ATTATGTC,0.336
20,ACGCCTGA,0.15
21,CTGGCGTC,0.0837
22,AGTCACGA,0.103
23,ACGCCACC,0.0629
24,GATAGAGA,-0.084
25,ACGTATGA,0.473

row,Sequence,PBM E-score
1,CCACGTCC,0.109
2,CCGTATGA,0.135
3,ACGCACGT,0.403
4,CACCAGCA,0.0552
5,AACATACT,0.0365
6,AATACGAC,0.22
7,ACTACGCG,0.245
8,AAGACGTA,0.454
9,AACGTACG,0.398
10,CACGTTAC,0.305
11,CAGGACCC,-0.221
12,ACAACGTG,0.218
13,CCCAATAC,0.0194
14,ACCACGTC,0.363
15,GTAATGAC,0.399
16,GGCGTAAC,0.0903
17,ACTACGAA,0.289
18,TTTGCAAA,0.0584
19,AGTGCAGA,-0.0919
20,ACGCGTAT,0.389
21,GCGTCAGC,0.209
22,CTACGTAG,0.449
23,ACCATACT,-0.0266
24,ACCAAGGC,-0.197
25,GCCACGTA,0.421

row,Sequence,PBM E-score
1,CCCTAAAG,-0.213
2,CAGCAGGC,-0.22
3,ATTAAGCG,0.0319
4,ATCATTGA,0.272
5,AAGTGTCG,0.00605
6,ACGTGGGG,0.316
7,AGCACGAA,0.169
8,ATTACGGA,0.287
9,CACGTCTA,0.314
10,CCGTTTTC,0.0601
11,AGGCACAA,-0.0774
12,ATGTCACA,0.324
13,GGTCAGAA,-0.206
14,CGCTTAAA,0.0298
15,CAGACCAC,-0.0177
16,AGTAATCA,0.0126
17,TCTCGTCA,0.365
18,CCGTATCG,-0.171
19,AACAGAGG,-0.205
20,AGACTATA,0.00094
21,ATCGCCAA,-0.119
22,ACCTGCAT,-0.13
23,ACGTTTTA,0.364
24,ACACATAC,0.124
25,CGTAACGC,0.34

row,Sequence,PBM E-score
1,CGAGTATA,-0.0254
2,AGTATGAT,0.286
3,AAACAAGG,-0.131
4,GTTACGGA,0.0875
5,CTTCTCAA,-0.04
6,ATGTCATA,0.41
7,CCTAGGCA,-0.257
8,AAACCTGC,-0.203
9,CAGTGAGA,0.0132
10,CCTGGTAA,-0.124
11,ATCTGTAG,-0.0704
12,CGATTACG,0.448
13,ACTGGTAT,-0.17
14,TCTGGCAA,-0.261
15,GTGGCGTA,0.325
16,CAGGTAAC,-0.118
17,ACACGCAC,0.158
18,TAGTCCAA,-0.132
19,AACGCATA,0.219
20,CAGTAAGA,0.0474
21,AGACTCAC,-0.129
22,GACGTCAC,0.487
23,CAGCATCG,-0.332
24,ACGTTGTG,0.311
25,TCAACCGA,0.204

row,Sequence,PBM E-score
1,ACGTATAT,0.453
2,AGGTAAGG,-0.0698
3,GCGCGTCC,-0.15
4,CTGCGTAA,0.397
5,AACGTCTA,0.239
6,ACGTAAAA,0.463
7,GAGCGAGA,-0.0193
8,CTTCCTAC,-0.225
9,CAAAAAAA,0.187
10,CATTACGA,0.398
11,CATCCCTA,-0.124
12,CAAACCTG,-0.0692
13,TAGGCTCA,-0.19
14,CCGTCGAC,-0.145
15,AAGACGTG,0.291
16,AGATTACT,0.201
17,ACGTGTGG,0.395
18,AACGTGCA,0.191
19,CCGTCAAC,-0.0749
20,CCAACGCA,0.117
21,AATGCGTA,0.39
22,TAGTATAA,0.24
23,CAGGTATG,-0.00478
24,AGTACGCG,0.236
25,AAAGTAAA,0.0553

row,Sequence,PBM E-score
1,CGACGTCG,0.209
2,AACGTTAT,0.368
3,CGTAGAGC,0.116
4,GTGCCAAA,-0.0151
5,AACGTTAG,0.176
6,CTCGTAAC,0.253
7,CCCCAGCA,-0.157
8,TATCGTCA,0.42
9,CGACGTAG,0.368
10,CCTAAGAG,-0.0999
11,ACGTCGGC,0.348
12,CGTACGCC,0.218
13,AACGTAGA,0.357
14,ACGTAATG,0.492
15,CCACGTGG,0.177
16,CGTTACGC,0.362
17,GCCGTAGC,-0.328
18,CTCACGAA,0.138
19,AGTACGTG,0.365
20,CACGTGCA,0.329
21,GCAACGTA,0.399
22,CCGTGTGC,-0.179
23,AGTATGAC,0.376
24,CGAGCACA,-0.00253
25,ATGTGTTG,0.203

row,Sequence,PBM E-score
1,CTCCGTAA,0.0488
2,AACATTCC,0.0401
3,AATAGCCA,0.204
4,CATGCCTC,0.0373
5,ACGTCCAA,0.288
6,ACGTTAGC,0.352
7,AGCGTGAT,0.147
8,ATGCCCTG,-0.17
9,AAGTCAGT,-0.0135
10,CACGTATG,0.426
11,ATGAGCGA,0.102
12,CACTGACG,0.424
13,GTCGTATA,0.269
14,CCATCATC,0.0168
15,ATACGCCC,-0.0909
16,CTGACGTC,0.482
17,CTAGTTAC,0.099
18,ACTAACAG,0.0358
19,TACACGTA,0.453
20,AGGTGTTG,0.0206
21,GGCGTATA,0.148
22,CACTGTCG,-0.11

# From the supplement of paper PMC3334620
